Experiment [1] has as its target Cellular tumor antigen p53 (Homo sapiens) (UniProt P04637). The experiment in a line: TOX21_p53_BLA_p2_ratio: Tox21 HCT-116 p53 Agonism Beta-lactamase Assay, Ratio, Phase 2 (AID 2283592). The essentials: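 Cleaved-to-uncleaved substrate ratio (460 vs 530 nm) measured in HCT116 cells with an inducible beta-lactamase reporter linked to p53 activity. Compounds incubated 16 h at 37C before 2 h room-temperature CCF4-AM loading.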

A short description of experiment [2]: TOX21_p53_BLA_p3_viability: Viability Assessment in the Tox21 HCT-116 p53 Agonism Beta-lactamase Assay, Phase 3 (AID 2283593).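 Note: cells exposed to compound for 16 h before reading.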 The essentials:
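Cellular ATP was quantified by CellTiter-Glo luminescence, read after 30 min at room temperature. Beforehand, HCT116 cells (4000/well) received compound 5 h post-seeding, 217-fold diluted from DMSO, then incubated 16 h at 37C.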

Experiment [3] addresses Cellular tumor antigen p53 (Homo sapiens) (UniProt P04637). The experiment in a line: TOX21_p53_BLA_p3_ratio: Tox21 HCT-116 p53 Agonism Beta-lactamase Assay, Ratio, Phase 3 (AID 2283596). Summed up:
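Cells were seeded at 4000/well, rested 5 h at 37C, then dosed with DMSO compound solutions (217-fold dilution) for 16 h. CCF4-AM substrate was loaded for 2 h at room temperature, and the 460/530 nm emission ratio was fitted for gain of signal versus DMSO.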

Experiment [4] can be described thus: TOX21_p53_BLA_p4_viability: Viability Assessment in the Tox21 HCT-116 p53 Agonism Beta-lactamase Assay, Phase 4 (AID 2283597).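 Note: hits lower the luminescence signal meaning cytotoxicity.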 The essentials:
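Viability is taken as cellular ATP: after 16 h compound exposure of HCT116 cells and a 2 h room-temperature CCF4-AM substrate step, CellTiter-Glo reagent is added and luminescence is measured 30 min later.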

In experiment [5] the target is Cellular tumor antigen p53 (Homo sapiens) (UniProt P04637). Put plainly: TOX21_p53_BLA_p5_ratio: Tox21 HCT-116 p53 Agonism Beta-lactamase Assay, Ratio, Phase 5 (AID 2283599). Summed up:
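Beta-lactamase reporter ratio (blue 460 nm over green 530 nm, 405 nm excitation) after 2 h CCF4-AM loading, in HCT-116 cells exposed 16 h at 37 C to compounds pinned at 217-fold dilution. Increases relative to DMSO baseline scored.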

Experiment [6] in a line: TOX21_p53_BLA_p5_viability: Viability Assessment in the Tox21 HCT-116 p53 Agonism Beta-lactamase Assay, Phase 5 (AID 2283600). Summed up: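 Viability is taken from cellular ATP content, measured by luciferase luminescence in the same wells after the beta-lactamase ratio read. Cells are seeded at 4000 per well and exposed to DMSO-dissolved compounds, diluted 217-fold, for 16 h.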

Experiment [7] concerns the target Cellular tumor antigen p53 (Homo sapiens) (UniProt P04637). The experiment in a line: TOX21_p53_BLA_p4_ratio: Tox21 HCT-116 p53 Agonism Beta-lactamase Assay, Ratio, Phase 4 (AID 2283601). Summed up:
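Signal is the blue/green (460nm/530nm) ratio of cleaved versus uncleaved CCF4-AM substrate, read after 2 h substrate loading. Cells were HCT116 carrying the p53-responsive beta-lactamase reporter, dosed 16 h at 37C, 5% CO2; CellTiter-Glo measured in parallel.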

A short description of experiment [8]: ACEA_AR_agonist_AUC_viability: ACEA Biosciences xCELLigence Real-Time Cell Analysis on Androgen Receptor Agonism for Viability (AID 2283775).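 For AC50: viability read 80 hours after compound addition.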 The essentials: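 Viability endpoint from xCELLigence impedance in 22Rv1 prostate cells at 80 h. Eight-point series, 100 uM maximum final.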
Experiment [9] in a line: TOX21_p53_BLA_p2_viability: Viability Assessment in the Tox21 HCT-116 p53 Agonism Beta-lactamase Assay, Phase 2 (AID 2283591).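 Note: compound exposure lasted 16 h at 37 °C; actives lower the ATP signal meaning cytotoxicity.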 Summed up:
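Cytotoxicity readout: CellTiter-Glo ATP luminescence, 30 min at room temperature, after the beta-lactamase read. Cells were HCT116 exposed 16 h at 37C to compounds pin-transferred at 217-fold dilution from DMSO stocks.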

Inconclusive results are not listed. Active and inactive are the calls of the source. Rule for the calls: active = hit-call score of the fitted dose curve at least 0.9, where 1 is the maximum; inconclusive = response in the unintended direction; inactive = score below 0.9.

Experimental findings from PubChem BioAssay (EPA / NIEHS) are described below.

Chain of Cellular tumor antigen p53 (Homo sapiens) (P04637 whole entry, looked up): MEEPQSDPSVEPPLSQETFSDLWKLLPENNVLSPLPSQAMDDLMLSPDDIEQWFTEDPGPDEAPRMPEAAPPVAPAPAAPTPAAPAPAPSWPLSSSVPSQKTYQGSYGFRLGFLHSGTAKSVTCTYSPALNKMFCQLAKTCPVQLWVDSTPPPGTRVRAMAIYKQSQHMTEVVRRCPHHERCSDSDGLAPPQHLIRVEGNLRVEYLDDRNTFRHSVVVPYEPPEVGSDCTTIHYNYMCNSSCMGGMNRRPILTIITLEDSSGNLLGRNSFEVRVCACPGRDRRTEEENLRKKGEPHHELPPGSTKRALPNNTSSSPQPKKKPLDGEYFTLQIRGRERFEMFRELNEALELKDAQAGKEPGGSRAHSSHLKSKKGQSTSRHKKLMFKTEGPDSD

In the case of `CCCCOCCOC(=O)COc1nc(Cl)c(Cl)cc1Cl`, the result in experiment [1], in experiment [2], in experiment [3], in experiment [4], in experiment [5] and in experiment [6] was inactive. The result in experiment [7] and in experiment [8] was inactive.
Consider `Cc1cccc(N)n1`, for which the result in [9], in [4], in [5], in experiment [6] and in [7] was inactive.
`CCCCCCC(O)CO` (configuration not stated): the outcome in [1], in [2], in [3], in experiment [4], in experiment [5] and in [6] was inactive. Besides, the outcome in [7] was inactive.
Consider `CC1=CC[C@H]2C[C@@H]1C2(C)C`, for which the outcome in experiment [9], in experiment [4] and in experiment [8] was inactive.
On to `CCCCCc1ccc(Cl)cc1`, for which the compound was called inactive in experiment [9], in experiment [3], in experiment [5] and in experiment [7].
Consider `COC(=O)/C=C/C(C)=C\C=C\C(C)=C\C=C\C=C(C)\C=C\C=C(C)\C=C\C(=O)O`, for which the outcome in experiment [1], in [2], in experiment [3], in experiment [4] and in experiment [5] was inactive.
As for `CC(=O)OCC(=O)[C@@]12N=C(C)O[C@@H]1C[C@H]1[C@@H]3CCC4=CC(=O)C=C[C@]4(C)[C@H]3[C@@H](O)C[C@@]12C`, the outcome in [9], in experiment [6] and in [7] was inactive.
In the case of `CC(C)=CCC[C@H](C)CCO`, the result in experiment [1], in experiment [2], in experiment [3], in [4], in [6] and in experiment [8] was inactive.
For the compound `CCC(C)(C)C1CCCCC1OC(C)=O` (configuration not stated), the result in experiment [1], in experiment [2], in experiment [3], in experiment [5], in experiment [6] and in experiment [7] was inactive.
Consider `Cc1cccc(OCCOc2cccc(C)c2)c1`, for which the outcome in [1], in experiment [2], in [3], in [5] and in [7] was inactive.
`O=C(C(Cl)Cl)N1CCOC12CCCCC2`: the call in [9], in experiment [3] and in experiment [4] was inactive. Moreover, the concentration at half-maximal activity (AC50) in [8] is 9.81 µM (active).
As to `c1c[nH]cn1`, the result in experiment [1], in experiment [2], in [3], in experiment [5], in experiment [7] and in experiment [8] was inactive.
For `CC(C)c1ccc(C=O)cc1`, the outcome in [1] and in [2] was inactive.
Turning to `N#CCc1ccc(Cl)cc1Cl`, the result in experiment [9], in experiment [5] and in experiment [7] was inactive.
Regarding `CC(C)(C)C(=O)C=Cc1ccc(Cl)cc1`, the result in experiment [1], in experiment [2], in [3], in [4], in experiment [5] and in [7] was inactive.
For `COCCOCCOCCOCCOC`, the call in experiment [9], in [4], in experiment [6] and in experiment [7] was inactive.
Take `O=c1n(CCO)c(=O)n(CCO)c(=O)n1CCO`: the call in [9], in experiment [3], in experiment [4], in experiment [5], in experiment [6] and in [7] was inactive.
For the compound `CCC(Cc1ccccc1)(C(=O)c1ccc(N2CCOCC2)cc1)N(C)C` (configuration not stated), the compound was classed as inactive in experiment [9], in experiment [3], in [4], in experiment [6] and in [7].
In the case of `C=C[Si](OC(C)=O)(OC(C)=O)OC(C)=O`, the result in [1], in experiment [2], in [3], in experiment [5], in experiment [6] and in experiment [7] was inactive.
`ON(Cc1ccccc1)Cc1ccccc1`: the result in experiment [1], in experiment [2], in experiment [3] and in experiment [6] was inactive.
With `C=C(C)[C@H]1CC=C(C)CC1`, the result in experiment [9], in experiment [5] and in [7] was inactive.
For the compound `CCCCCCCCO[C@@H]1O[C@H](CO)[C@@H](O)[C@H](O)[C@H]1O`, the outcome in [1], in experiment [2], in experiment [3], in [5], in experiment [7] and in experiment [8] was inactive.

One may read the AC50 as the concentration at which the activity in the assay is half-maximal.
